Compounds with a hit are over-represented: about 3% of the library has one in this group of screens.
TRb SRC2 PPI – qHTS for Inhibitors of the Interaction of Thyroid Hormone Receptor and Steroid Receptor Coregulator 2; 0.065% of 280,000 active; TRbeta-SRC2 peptide binding, fluorescence polarization; receptor liganded with 1 µM T3; Thyroid hormone receptor beta (Homo sapiens), P10828; Potency, µM (top dose mostly 106 µM), hits mostly inhibitors; note: nearly all actives have a fitted effect of over 50% in size
Target sequence (P10828 whole entry, looked up): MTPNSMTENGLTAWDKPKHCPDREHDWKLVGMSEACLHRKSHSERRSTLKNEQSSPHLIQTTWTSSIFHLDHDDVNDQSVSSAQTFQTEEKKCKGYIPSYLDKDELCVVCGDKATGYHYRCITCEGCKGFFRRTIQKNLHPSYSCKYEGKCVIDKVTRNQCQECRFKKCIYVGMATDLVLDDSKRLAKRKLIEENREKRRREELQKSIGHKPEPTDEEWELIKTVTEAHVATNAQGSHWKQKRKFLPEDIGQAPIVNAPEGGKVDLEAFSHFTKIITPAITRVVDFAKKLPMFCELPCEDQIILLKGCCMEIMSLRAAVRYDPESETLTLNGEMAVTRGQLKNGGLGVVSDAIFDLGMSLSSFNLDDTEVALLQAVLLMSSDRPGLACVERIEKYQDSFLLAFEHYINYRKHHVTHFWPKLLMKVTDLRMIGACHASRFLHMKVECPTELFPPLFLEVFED
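Read-out is fluorescence polarization (555 nm excitation, 632 nm emission) of a Texas Red SRC2 coactivator peptide; loss of signal reflects blocked binding to human TRb ligand-binding domain in the presence of 1 uM T3.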
Tau fluor cs – Counterscreen qHTS for Inhibitors of Tau Fibril Formation, Fluorescence Polarization; tau K18 P301L Alexa594 fluorescence, heparin fibrillization; Potency, µM (highest dose often 57.7 µM); 0.93% of 280,000 active; AID 1463, 2008; note: nearly all actives have a fitted effect of over 55% in size
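Human tau K18 P301L (15 uM unlabeled, 0.24 uM Alexa 594-labeled) in 100 mM sodium acetate pH 7 with 20 uM heparin, 6 hr at 37 C. ThT 30 uM added, 1 hr ambient; Alexa 594 FP and total fluorescence read at 555/632 nm.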
TR SRC2 fluor cs – Total Fluorescence Counterscreen for Inhibitors of the Interaction of Thyroid Hormone Receptor and Steroid Receptor Coregulator 2 | TRb/SRC2 Texas Red total fluorescence interference | 0.29% of 280,000 active | Potency, µM (titrated, usually from 106 µM); active = well fitted curve in either direction with a large enough effect; inconclusive = small, poorly fitted or top-dose-only effect
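Human TRb ligand-binding domain at 0.6 uM with 20 nM Texas Red SRC2 peptide in Tris buffer containing 1 uM T3 and 5% DMSO, incubated with compound 5 h at ambient temperature. Total fluorescence (555/632 nm) calculated as parallel + 2 × perpendicular.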
Tau fibril FP – qHTS for Inhibitors of Tau Fibril Formation, Fluorescence Polarization. Microtubule-associated protein tau (Homo sapiens), P10636. K18 P301L tau heparin fibrillization, Alexa594 FP, 6 h. Potency, µM (titrated, usually from 57.7 µM), most hits filed as inhibitors. 0.39% of 280,000 active; note: nearly all actives have a fitted effect of over 55% in size
Target sequence (P10636 561-689 P618L limits assumed): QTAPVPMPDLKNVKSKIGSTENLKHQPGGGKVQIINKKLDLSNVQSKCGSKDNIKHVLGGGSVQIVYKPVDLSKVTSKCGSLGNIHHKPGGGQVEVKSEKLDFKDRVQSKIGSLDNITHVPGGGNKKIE
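K18 P301L tau (15 uM unlabeled/0.24 uM Alexa 594-labeled, final) + compound + heparin 20 uM final; 100 mM NaOAc pH 7; 6 hr 37 C; ThT 30 uM final added, 1 hr RT; FP ex 555/em 632 nm.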
Tau fibril ThT – qHTS for Inhibitors of Tau Fibril Formation, Thioflavin T Binding; Microtubule-associated protein tau (Homo sapiens), P10636; recombinant tau K18 P301L, heparin-induced fibrillization, ThT fluorescence; Potency, µM (series often up to 57.4 µM), usual class: inhibitors; 2.1% of 270,000 active; note: nearly all actives have a fitted effect of over 55% in size
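Fibril formation assay: tau K18 P301L at 15 uM with trace Alexa 594 label, heparin inducer 20 uM, pH 7 sodium acetate buffer, 37 C for 6 hr; endpoint ThT signal.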
Each line names hits and unclear results; the compound was inactive in the other large screens; [ ] = another dose, or the depositor's remark. Unless noted, calls come from the whole dose curve; as a rule, active = well fitted curve in the direction sought with a large enough effect; inconclusive = small, poorly fitted or top-dose-only effect, or another doubt; inactive = no such curve, though single readings can be large; an effect the other way counts as inactive or inconclusive.

O=C1C(=Cc2ccco2)C(=O)c2ccccc21	Tau fluor cs inconclusive, Tau fibril FP inconclusive, Tau fibril ThT 12.6µM
COC(=O)[C@@H]1C[C@@H]2CC[C@@H](O)C[C@@H]2N1Cc1ccc(C)s1	none
O=C(O)c1ccc2c(c1)C(=O)/C(=C\c1ccco1)C2=O	Tau fluor cs inconclusive, TR SRC2 fluor cs inconclusive, Tau fibril FP 15.8µM, Tau fibril ThT 11.2µM
Cc1ccc(NS(=O)(=O)c2cc(NC(=O)c3ccc4c(c3)NC(=O)CS4)ccc2Cl)c(C)c1	Tau fluor cs inconclusive, Tau fibril FP 25µM
O=C(N/N=C/c1cn(-c2ccccc2)nc1-c1cc2ccccc2o1)c1c[nH]c2ccccc12	Tau fluor cs inconclusive, Tau fibril FP 14µM
CC(=O)N1c2ccc(S(=O)(=O)NCc3ccc(Cl)cc3)cc2CC1C (stereo not given)	none
CCOc1cc(CNc2ccc(N3CCCCC3)cc2)cc(Br)c1OCC(=O)NC(C)(C)C	Tau fibril ThT inconclusive
O=C(Nc1cccc(Cl)c1)Nc1nnc(CSCCOc2ccc(Cl)cc2)s1	Tau fluor cs inconclusive, Tau fibril FP 7.9µM
CCn1c(C)nc2cc(C(=O)NNC(=S)Nc3ccc(Cl)cc3Cl)ccc21	TR SRC2 fluor cs 8.9µM[quencher]
OCCCNC(=S)Nc1ccc2nc(-c3ccccn3)c(-c3ccccn3)nc2c1	none
O=C(COC(=O)c1cnccn1)c1ccc([N+](=O)[O-])cc1	Tau fibril FP inconclusive, Tau fibril ThT 15.8µM
O=C(COc1ccc(Cl)cc1)OCc1cc(=O)n2nc(-c3cccs3)sc2n1	Tau fibril ThT inconclusive
CCOc1ccc(NC(=S)Nc2cccc3cnccc23)cc1	TR SRC2 fluor cs inconclusive, Tau fibril ThT inconclusive
Fc1ccc(NC(=S)Nc2cccc3cnccc23)cc1	TRb SRC2 PPI inconclusive, Tau fluor cs inconclusive, Tau fibril FP inconclusive, Tau fibril ThT 7.94µM
O=C1c2cccc(O)c2C(=O)c2c(O)cccc21	Tau fluor cs inconclusive, Tau fibril ThT inconclusive
O=C1Nc2ccc(Br)cc2C1(O)Cc1ccccn1 (stereo not given)	none
Cc1cc(OC(=O)c2c(C)cc(O)cc2O)cc(O)c1C(=O)O	none
COc1cccc(Nc2ccc3cc(S(=O)(=O)N4CCC(C)CC4)ccc3n2)c1	Tau fluor cs 5.01µM[quencher], Tau fibril FP inconclusive
CC(=O)c1cc(NC(=O)c2ccccc2)c(=O)oc1C	Tau fibril FP inconclusive, Tau fibril ThT 28.2µM
COc1ccc(NS(=O)(=O)c2ccc3[nH]c(=O)ccc3c2)cc1OC	Tau fluor cs 8.9µM[quencher], Tau fibril ThT inconclusive
Cc1ccc(/C=C/C(=O)c2ccccc(=O)c2O)cc1C	Tau fluor cs inconclusive, Tau fibril ThT 13µM
OCC1OC([S-])[C@H](O)C(O)C1O.[Au+] (stereo not given in full)	TRb SRC2 PPI inconclusive, TR SRC2 fluor cs 12.6µM[quencher], Tau fibril FP inconclusive, Tau fibril ThT inconclusive
CC1(C)CC(=O)c2c(oc3cc(O)c(O)cc23)C1	Tau fluor cs inconclusive, Tau fibril FP inconclusive, Tau fibril ThT 28.2µM
CCCCCn1c(=N)n(CC(O)COc2cccc(C)c2)c2ccccc21 (stereo not given)	none
O=C(Cn1nc2c(cc1=O)CCCC2)NCc1ccccc1Cl	none
O=C(N/N=C/c1c[nH]c2ccccc12)C1CC1(c1ccccc1)c1ccccc1 (stereo not given)	Tau fluor cs 7.08µM[quencher]
Cc1oc(C)c2c(=O)ccc3c(c12)OC(N)=C(C#N)C3c1ccccc1Cl (stereo not given)	Tau fluor cs inconclusive, Tau fibril FP inconclusive, Tau fibril ThT 20µM
Cc1cc2cc(CNC(=O)c3ccc(S(=O)(=O)N4CCCCC4)cc3)ccc2n1C	Tau fibril FP inconclusive
S=C(Nc1cccnc1)Nc1cccc2cnccc12	Tau fibril FP inconclusive, Tau fibril ThT 12.6µM
C[Si]1(C)O[Si](C)(C)O[Si](C)(C)O[Si](C)(C)O[Si](C)(C)O1	none (no result: Tau fluor cs, Tau fibril FP, Tau fibril ThT)
Cc1cc(F)ccc1NC(=O)C(c1ccccc1)N1Cc2ccccc2C1=O (stereo not given)	none
Cc1cc(C)c2c(c1)/C(=C/C(=O)c1ccc(Br)s1)C(=O)N2	Tau fluor cs 20µM[quencher], Tau fibril ThT 28.2µM
COc1ccc(OCCNc2cc(N3CCOCC3)ccc2[N+](=O)[O-])cc1	Tau fluor cs inconclusive, Tau fibril ThT 5µM
COc1ccccc1NC(=O)C1=C(C)NC(=O)NC1c1ccccc1[N+](=O)[O-] (stereo not given)	Tau fibril ThT inconclusive
CCOc1ccc(CCNC(=O)c2nnc(Cc3ccc(Cl)cc3Cl)o2)cc1OCC	none
CCN(CC)C(=O)c1sc(NC(=O)C(C)Sc2nc(-c3ccccc3)cc(C(F)(F)F)n2)c(C(=O)OC)c1C (stereo not given)	Tau fibril FP inconclusive, Tau fibril ThT 25.1µM
CNc1sc(C(=O)c2cccs2)c(N)c1-c1nc2ccccc2s1	Tau fluor cs 11µM[quencher], Tau fibril FP 32µM, Tau fibril ThT 7.9µM
OCC1OC(n2cnc3c(=S)nc[nH]c32)C(O)C1O (stereo not given)	none
CC(=O)n1cc(N(C(=O)CCl)c2ccc(Cl)cc2)c2ccccc21	Tau fibril ThT 28µM
O=C(N/N=C/c1c[nH]c2ccccc12)c1cc(-c2ccc(-c3ccccc3)cc2)n[nH]1	TRb SRC2 PPI inconclusive, Tau fluor cs 13µM[quencher], Tau fibril ThT inconclusive
COc1cc(/C=C2\SC(=O)N(Cc3ccc(F)cc3)C2=O)cc([N+](=O)[O-])c1O	Tau fibril ThT 14µM
Cc1ccc(N2C(=O)[C@@H]3[C@H](C2=O)C2c4ccccc4C=CN2[C@@H]3C(=O)c2ccco2)c(C)c1 (stereo not given in full)	TRb SRC2 PPI inconclusive, Tau fibril FP inconclusive, Tau fibril ThT 25.1µM
COC(=O)c1cccc(NC(=O)Nc2ccc(Cl)c(Cl)c2)c1	Tau fluor cs inconclusive, Tau fibril FP 12.6µM, Tau fibril ThT inconclusive
Cc1[nH]nc(-c2ccc(OCc3cnn(-c4ccccc4)c3)cc2O)c1Oc1ccc(F)cc1	Tau fluor cs inconclusive, Tau fibril FP inconclusive
Cc1ccc2c(CNCCc3ccco3)c(C(=O)O)n(Cc3ccc(F)cc3)c2c1	none
Cc1ccc(NC(=O)Cn2c(SCc3cccc(F)c3)nc3ccncc32)c(C)c1	none
CCNc1cc(N2CCCC2)ccc1[N+](=O)[O-]	Tau fibril ThT 11µM
CC1=[N+](C)c2ccc3ccccc3c2C1(C)C	TRb SRC2 PPI 31.6µM, Tau fluor cs inconclusive, TR SRC2 fluor cs 4.47µM[fluorescent], Tau fibril ThT 14.1µM
CNCc1ccccc1Sc1ccc(O)c(O)c1	Tau fluor cs inconclusive, Tau fibril FP 8.9µM, Tau fibril ThT 4µM
O=C(/C=C/c1ccccc1)/C=C/c1ccccc1	Tau fibril FP inconclusive, Tau fibril ThT 7.9µM

High-throughput results as filed in PubChem.
